Hit rate of the full screen: of about 5,500 compounds, about 2,000 (36%) were called active. Inconclusive results (about 18%) are left out. Rule as the data show it: active = normalized growth mostly below about 0.91 (no sharp cut-off); inconclusive = no clear call, values can overlap the other calls; inactive = mostly above about 0.92. Some of the results follow.
Experiment: chemical genetic growth profiling, strain panel (AID 1159580);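 also: tested at 20 µM; growth read once vehicle control cultures reached saturation at 30 °C; 1 = growth at the plate median or of vehicle wells; lower values mean less growth of the strain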
Conditions: S. cerevisiae deletion strains, growth OD

Measured: normalized growth

CCOC(=O)C1C(c2ccc(Br)cc2)C(C(=O)OCC)C(O)(C(F)(F)F)NC1(O)C(F)(F)F (stereo unspecified)
inactive: locus YAR019C, strain CDC15, hits give low values 0.999 | locus YBL105C, strain PKC1, hits give low values 0.991 | locus YBR135W, strain CKS1, hits give low values 1 | locus YBR136W, strain MEC1, hits give low values 0.988 | locus YBR160W, strain CDC28, hits give low values 0.999 | locus YDL017W, strain CDC7, hits give low values 0.996 | locus YDL028C, strain MPS1, hits give low values 0.999 | locus YDL101C, strain DUN1, hits give low values 0.99 | locus YDL108W, strain KIN28, hits give low values 1 | locus YDL132W, strain cdc53, hits give low values 0.996 | locus YDL214C, strain PRR2, hits give low values 0.961 | locus YDR052C, strain DBF4, hits give low values 0.994 | locus YDR054C, strain cdc34, hits give low values 0.992 | locus YDR226W, strain ADK1, hits give low values 0.998 | locus YDR477W, strain SNF1, hits give low values 0.994 | locus YER123W, strain YCK3, hits give low values 0.917 | locus YER133W, strain GLC7, hits give low values 0.969 | locus YFL009W, strain cdc4, hits give low values 0.998 | locus YFL029C, strain CAK1, hits give low values 0.994 | locus YFR003C, strain YPI1, hits give low values 0.995 | locus YFR019W, strain FAB1, hits give low values 0.878 | locus YFR028C, strain CDC14, hits give low values 0.995 | locus YGR040W, strain KSS1, hits give low values 0.99 | locus YGR052W, strain FMP48, hits give low values 1 | locus YGR092W, strain DBF2, hits give low values 0.993 | locus YHR030C, strain SLT2, hits give low values 0.941 | locus YHR079C, strain IRE1, hits give low values 0.981 | locus YHR082C, strain KSP1, hits give low values 0.961 | locus YHR205W, strain SCH9, hits give low values 0.91 | locus YIL147C, strain SLN1, hits give low values 0.999 | locus YJL095W, strain BCK1, hits give low values 0.97 | locus YJL128C, strain PBS2, hits give low values 0.967 | locus YJL157C, strain FAR1, hits give low values 0.975 | locus YJR016C, strain ILV3, hits give low values 0.997 | locus YJR066W, strain TOR1 (second series), hits give low values 0.943 | locus YJR066W, strain TOR1, hits give low values 0.911 | locus YKL048C, strain ELM1, hits give low values 0.986 | locus YKL067W, strain YNK1, hits give low values 0.974 | locus YKL101W, strain HSL1, hits give low values 1 | locus YKL193C, strain SDS22, hits give low values 0.998 | locus YKL203C, strain TOR2, hits give low values 1.03 | locus YLR113W, strain HOG1, hits give low values 0.91 | locus YLR133W, strain CKI1, hits give low values 0.97 | locus YLR403W, strain SFP1, hits give low values 0.966 | locus YML070W, strain DAK1, hits give low values 0.956 | locus YMR001C, strain CDC5, hits give low values 0.987 | locus YMR205C, strain PFK2 (second series), hits give low values 0.988 | locus YMR277W, strain FCP1, hits give low values 0.996 | locus YNL006W, strain LST8, hits give low values 0.999 | locus YNL020C, strain ARK1, hits give low values 0.99 | locus YNL161W, strain CBK1, hits give low values 0.999 | locus YNL183C, strain NPR1, hits give low values 0.942 | locus YNL207W, strain RIO2, hits give low values 0.996 | locus YNL222W, strain SSU72, hits give low values 0.999 | locus YNL307C, strain MCK1 (second series), hits give low values 0.969 | locus YOL078W, strain AVO1, hits give low values 1 | locus YOL136C, strain PFK27, hits give low values 0.947 | locus YOR061W, strain CKA2, hits give low values 0.995 | locus YOR119C, strain RIO1, hits give low values 1.01 | locus YOR231W, strain MKK1, hits give low values 0.984 | locus YOR329C, strain SCD5, hits give low values 0.995 | locus YPL031C, strain PHO85, hits give low values 0.999 | locus YPL153C, strain RAD53, hits give low values 0.989 | locus YPL204W, strain HRR25, hits give low values 0.985 | locus YPL209C, strain IPL1, hits give low values 0.996 | locus YPL256C, strain CLN2, hits give low values 0.9 | locus YPR025C, strain CCL1, hits give low values 0.997 | locus YPR106W, strain ISR1, hits give low values 0.99 | locus YPR111W, strain DBF20, hits give low values 0.99 | strain NNK1, hits give low values 0.992 | strain TSCII, hits give low values 0.998
